Source: PubChem BioAssay (EPA / NIEHS)
Where “and” joins values, the source holds several entries; their conditions need not be identical. Equal values may be shown once. Calls of active or inactive are those of the source. Rule for the calls: active = hit-call score of the fitted dose curve at least 0.9, where 1 is the maximum; inactive = score below 0.9.

Columns and labels:
[1] = read-out: TIMP metallopeptidase inhibitor 2 (TIMP2), TIMP2 (gene 7077); test: BSK_KF3CT_TIMP2: BioMAP Diversity Plus: KF3CT Assay for TIMP metallopeptidase inhibitor 2 (TIMP2) Biomarker Activity (AID 2283071); conditions: primary human keratinocytes with fibroblasts; actives raise or lower the signal
Procedure, shortened: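 Cells: human keratinocytes co-cultured with foreskin fibroblasts. Treat with chemical, 24 h. Measure TIMP-2 by ELISA; fit curves bidirectionally vs DMSO baseline.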

[2] = read-out: C-C motif chemokine 2 (Homo sapiens) (UniProt P13500); test: BSK_KF3CT_MCP1: BioMAP Diversity Plus: KF3CT Assay for Monocyte Chemoattractant Protein 1 (MCP1/CCL2) Biomarker Activity (AID 2283073); conditions: primary human keratinocytes with fibroblasts; actives raise or lower the signal
Procedure, shortened: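 ELISA read-out of MCP-1, 24 h post-dose, in primary human skin keratinocytes co-cultured with fibroblasts. Parallel SRB staining monitors cytotoxicity; changes fitted both directions relative to DMSO.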

[3] = read-out: Matrix Metallopeptidase 9 (MMP9), MMP9 (gene 4318); test: BSK_KF3CT_MMP9: BioMAP Diversity Plus: KF3CT Assay for Matrix Metallopeptidase 9 (MMP9) Biomarker Activity (AID 2283074); conditions: primary human keratinocytes with fibroblasts; actives raise or lower the signal;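 for AC50: MMP9 protein level quantified by ELISA in the co-culture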
Procedure, shortened: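 Human keratinocyte and foreskin fibroblast co-culture exposed to chemicals for 24 h; MMP9 biomarker measured by ELISA, bidirectional fitting relative to DMSO; cytotoxicity tracked by SRB total protein staining in parallel cultures.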

[4] = read-out: urokinase plasminogen activator (uPA), PLAU (gene 5328); test: BSK_KF3CT_uPA: BioMAP Diversity Plus: KF3CT Assay for urokinase plasminogen activator (uPA) Biomarker Activity (AID 2283075); conditions: primary human keratinocytes with fibroblasts; actives raise or lower the signal
Procedure, shortened: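 Primary human keratinocyte/foreskin fibroblast co-culture exposed to chemical; uPA measured by ELISA at 24 h. Bidirectional fit versus DMSO, with parallel SRB total-protein staining for cytotoxicity.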

CD40, CD40 (gene 958) [5] = test: BSK_LPS_CD40: BioMAP Diversity Plus: LPS Assay for CD40 Biomarker Activity (AID 2283076); conditions: primary human HUVEC with PBMC; actives raise or lower the signal
Procedure, shortened: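 In the LPS system of human endothelial cells with peripheral blood mononuclear cells, CD40 levels were read by ELISA 24 h post-treatment. Signal changes in either direction were fitted against the DMSO baseline, with parallel SRB protein staining.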

[6] = read-out: E-selectin (Homo sapiens) (UniProt P16581); test: BSK_LPS_Eselectin: BioMAP Diversity Plus: LPS Assay for Eselectin Biomarker Activity (AID 2283077); conditions: primary human HUVEC with PBMC; actives raise or lower the signal
Procedure, shortened: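 E-selectin ELISA on LPS-stimulated endothelial cell/PBMC co-cultures, read 24 h post-treatment; gains and losses fitted against DMSO. Parallel SRB staining (0.1% SRB after 10% TCA fixation, 560 nm) flags overt cytotoxicity.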

[7] = BSK_LPS_SRB: Viability Assessment in the BioMAP Diversity Plus: LPS Assay (AID 2283079); conditions: primary human HUVEC with PBMC;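 note: total protein by sulforhodamine B absorbance as a cytotoxicity measure; measured one day after compound addition; fitted in both directions against DMSO so loss or gain of signal counts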
Procedure, shortened: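 SRB viability endpoint: cells fixed with 10% TCA, stained with 0.1% SRB, read at 560 nm, 24 h post-dose. HUVEC/PBMC co-culture; signal change in either direction scored relative to DMSO.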

[8] = read-out: Interleukin-1 alpha (IL1a), IL1A (gene 3552); test: BSK_LPS_IL1a: BioMAP Diversity Plus: LPS Assay for Interleukin-1 alpha (IL1a) Biomarker Activity (AID 2283080); conditions: primary human HUVEC with PBMC; actives raise or lower the signal
Procedure, shortened: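 Readout is IL-1a level by ELISA, 24 h post-dose, fitted as gain or loss relative to DMSO. System: LPS-activated human primary co-culture of vascular endothelium and peripheral blood mononuclear cells, with parallel SRB total-protein cytotoxicity.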

[9] = read-out: Monocyte Chemoattractant Protein-1 (MCP1), CCL2 (gene 6347); test: BSK_LPS_MCP1: BioMAP Diversity Plus: LPS Assay for Monocyte Chemoattractant Protein-1 (MCP1) Biomarker Activity (AID 2283081); conditions: primary human HUVEC with PBMC; actives raise or lower the signal;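 for AC50: secreted MCP-1 protein quantified by ELISA in culture supernatant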
Procedure, shortened: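 Secreted MCP-1 read by ELISA at 24 h post-dosing in an LPS-activated co-culture of endothelial cells with peripheral blood mononuclear cells. Fits run in both directions, DMSO as baseline; parallel SRB staining tracks overt cytotoxicity.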

[10] = BSK_LPS_PGE2: BioMAP Diversity Plus: LPS Assay for Prostaglandin E2 (PGE2) Biomarker Activity (AID 2283082); conditions: primary human HUVEC with PBMC; actives raise or lower the signal;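 for AC50: secreted prostaglandin E2 measured by ELISA in LPS-stimulated co-culture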
Procedure, shortened: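 LPS-activated HUVEC/PBMC co-culture; cmpd dosed, 24 h; PGE2 by ELISA; bidirectional fit vs DMSO; SRB (0.1%, TCA-fixed, 560 nm) in parallel plates for overt cytotox.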

[11] = read-out: Macrophage colony-stimulating factor (MCSF), CSF1 (gene 1435); test: BSK_LPS_MCSF: BioMAP Diversity Plus: LPS Assay for Macrophage colony-stimulating factor (MCSF) Biomarker Activity (AID 2283083); conditions: primary human HUVEC with PBMC; actives raise or lower the signal
Procedure, shortened: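 Bidirectional fitting against DMSO was applied to M-CSF levels read by ELISA at 24 h post-dose. The system pairs human umbilical vein endothelium with peripheral blood mononuclear cells; parallel SRB staining tracked cytotoxicity.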

[12] = read-out: Tissue Factor, F3 (gene 2152); test: BSK_LPS_TissueFactor: BioMAP Diversity Plus: LPS Assay for Tissue Factor Biomarker Activity (AID 2283084); conditions: primary human HUVEC with PBMC; actives raise or lower the signal
Procedure, shortened: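 Compound was added to an endothelial cell/PBMC co-culture, and after 24 h tissue factor (CD142) was read by ELISA. Gain or loss of signal was fitted against a DMSO baseline, and parallel SRB staining (560 nm) tracked overt cytotoxicity.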

[13] = read-out: Tumor necrosis factor (Homo sapiens) (UniProt P01375); test: BSK_LPS_TNFa: BioMAP Diversity Plus: LPS Assay for Tumour Necrosis Factor alpha (TNFa) Biomarker Activity (AID 2283085); conditions: primary human HUVEC with PBMC; actives raise or lower the signal
Procedure, shortened: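 Read-out is ELISA of TNFa in primary human endothelial cell–PBMC co-cultures at 24 h after compound. Activity in either direction was fitted against DMSO.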

[14] = read-out: Vascular cell adhesion molecule 1 (VCAM1), VCAM1 (gene 7412); test: BSK_LPS_VCAM1: BioMAP Diversity Plus: LPS Assay for Vascular cell adhesion molecule 1 (VCAM1) Biomarker Activity (AID 2283086); conditions: primary human HUVEC with PBMC; actives raise or lower the signal
Procedure, shortened: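 HUVEC + PBMC co-culture, LPS system; compound 24 h; VCAM-1 by ELISA; bidirectional fit vs DMSO control; parallel SRB (0.1%, TCA-fixed, 560 nm) for cytotoxicity.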

CD38, CD38 (gene 952) = test: BSK_SAg_CD38: BioMAP Diversity Plus: SAg Assay for CD38 Biomarker Activity (AID 2283087); conditions: primary human HUVEC with PBMC; actives raise or lower the signal
Procedure, shortened: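 Human HUVEC plus PBMC co-culture stimulated with superantigen; CD38 measured by ELISA 24 h after chemical dosing. Fluorescence read-out, bidirectional fit against DMSO; cytotoxicity tracked in parallel by SRB and Alamar Blue.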

CD40, CD40 (gene 958) [15] = test: BSK_SAg_CD40: BioMAP Diversity Plus: SAg Assay for CD40 Biomarker Activity (AID 2283088); conditions: primary human HUVEC with PBMC; actives raise or lower the signal
Procedure, shortened: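 CD40 is measured by fluorescence ELISA in an endothelial/PBMC primary human co-culture at 24 h post-dose. Fitting is bidirectional, DMSO baseline. Parallel SRB staining (560 nm) flags cytotoxicity.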

CD69, CD69 (gene 969) = test: BSK_SAg_CD69: BioMAP Diversity Plus: SAg Assay for CD69 Biomarker Activity (AID 2283089); conditions: primary human HUVEC with PBMC; actives raise or lower the signal;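 for AC50: cell surface CD69 protein quantified by ELISA with fluorescence detection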
Procedure, shortened: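 ELISA, fluorescence read-out: CD69 on human umbilical vein endothelial cell + PBMC co-culture, 24 h post-dosing. Gain or loss of signal fitted bidirectionally against DMSO baseline.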

[16] = read-out: Monocyte Chemoattractant Protein-1 (MCP1), CCL2 (gene 6347); test: BSK_SAg_MCP1: BioMAP Diversity Plus: SAg Assay for Monocyte Chemoattractant Protein-1 (MCP1) Biomarker Activity (AID 2283090); conditions: primary human HUVEC with PBMC; actives raise or lower the signal
Procedure, shortened: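 MCP-1 levels in the endothelial–PBMC SAg co-culture were quantified by ELISA at 24 h post-dosing; both increases and decreases versus DMSO scored. Cytotoxicity monitored by SRB total protein in parallel cultures.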

[17] = read-out: Transforming growth factor beta 1 (TGFb1), TGFB1 (gene 7040); test: BSK_KF3CT_TGFb1: BioMAP Diversity Plus: KF3CT Assay for Transforming growth factor beta 1 (TGFb1) Biomarker Activity (AID 2283072); conditions: primary human keratinocytes with fibroblasts; actives raise or lower the signal
Procedure, shortened: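 Primary human skin cells (keratinocytes, foreskin fibroblasts) were co-cultured, exposed to test chemical and sampled at 24 h. TGF-b1 levels were measured by ELISA and fitted bidirectionally relative to DMSO.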

Measured: AC50

Sequence of Tumor necrosis factor (Homo sapiens) (P01375 whole entry, looked up): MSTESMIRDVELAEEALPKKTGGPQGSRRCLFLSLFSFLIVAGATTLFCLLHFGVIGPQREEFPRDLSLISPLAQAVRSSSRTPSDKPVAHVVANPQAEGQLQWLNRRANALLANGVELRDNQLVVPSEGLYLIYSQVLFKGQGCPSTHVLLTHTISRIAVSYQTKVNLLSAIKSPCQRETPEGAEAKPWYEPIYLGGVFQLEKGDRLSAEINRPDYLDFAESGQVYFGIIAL
Sequence of E-selectin (Homo sapiens) (P16581 whole entry, looked up): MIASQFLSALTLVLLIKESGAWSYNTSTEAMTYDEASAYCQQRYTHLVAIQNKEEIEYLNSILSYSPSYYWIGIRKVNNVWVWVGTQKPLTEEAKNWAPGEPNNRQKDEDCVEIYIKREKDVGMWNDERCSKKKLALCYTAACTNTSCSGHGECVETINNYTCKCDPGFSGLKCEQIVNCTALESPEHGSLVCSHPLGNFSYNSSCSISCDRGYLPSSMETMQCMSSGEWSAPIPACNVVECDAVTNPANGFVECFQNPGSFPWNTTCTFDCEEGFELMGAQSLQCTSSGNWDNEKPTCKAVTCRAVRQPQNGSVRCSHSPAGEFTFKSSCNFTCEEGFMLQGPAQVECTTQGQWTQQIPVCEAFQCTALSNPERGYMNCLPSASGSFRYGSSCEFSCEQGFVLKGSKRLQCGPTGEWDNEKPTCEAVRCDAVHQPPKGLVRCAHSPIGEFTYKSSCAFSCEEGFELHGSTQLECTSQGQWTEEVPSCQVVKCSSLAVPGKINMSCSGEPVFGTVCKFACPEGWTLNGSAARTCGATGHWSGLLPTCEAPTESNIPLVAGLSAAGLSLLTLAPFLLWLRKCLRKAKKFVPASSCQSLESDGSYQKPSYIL

Nc1cc([N+](=O)[O-])ccc1O
active: [10] 3.97 µM and 6.28 µM
not listed: [17]
inactive: all other assays above

O=P(c1ccccc1)(c1ccccc1)c1ccccc1
inactive: all assays above

O=C(O)C[C@H](O)C[C@H](O)/C=C/c1c(C2CC2)nc2ccccc2c1-c1ccc(F)cc1
active: [6] 0.0822 µM | [7] 0.256 µM | [13] 3.17 µM | CD40, CD40 (gene 958) [15] 0.216 µM | CD69, CD69 (gene 969) 0.109 µM
not listed: [8]
inactive: all other assays above

CCCCC/C=C/C=C/C=O
active: [1] 24.3 µM | [17] 9.27 µM | [2] 32.5 µM | [3] 26.8 µM | [4] 31.4 µM | CD40, CD40 (gene 958) [5] 20 µM | [6] 34.1 µM | [7] 29.7 µM | [8] 29.2 µM | [9] 33.5 µM | [10] 25.3 µM | [11] 33.2 µM | [12] 31.9 µM | [13] 30.8 µM | [14] 30 µM | CD38, CD38 (gene 952) 31.7 µM | CD40, CD40 (gene 958) [15] 20 µM | CD69, CD69 (gene 969) 30 µM | [16] 31.2 µM

CNC[C@H](O)c1cccc(O)c1
active: [2] 0.0741 µM | [10] 0.167 µM
inactive: all other assays above

CCC(=O)OCc1ccccc1
not listed: [17]
inactive: all other assays above

C#C[C@]1(O)CC[C@H]2[C@@H]3CCC4=Cc5oncc5C[C@]4(C)[C@H]3CC[C@@]21C
active: [1] 3.28 µM | [3] 3.97 µM | [7] 6.65 µM | [10] 3.97 µM
inactive: all other assays above

O=C(O)c1cn(C2CC2)c2cc(N3CCNCC3)c(F)cc2c1=O
not listed: [11]
inactive: all other assays above

Cc1cc(C2(c3cc(C)c(O)cc3C)OS(=O)(=O)c3ccccc32)c(C)cc1O
not listed: [17]
inactive: all other assays above

C=C[Si](OCC)(OCC)OCC
inactive: all assays above

NCCNCCN
not listed: [17]
inactive: all other assays above

CC(=O)O[C@]1(C(C)=O)CC[C@H]2[C@@H]3C[C@H](C)C4=CC(=O)CC[C@]4(C)[C@H]3CC[C@@]21C
inactive: all assays above

BrC1CCC(Br)C(Br)CCC(Br)C(Br)CCC1Br (stereo unspecified)
active: [1] 1.53 µM | [3] 4.72 µM | [4] 4.69 µM | CD40, CD40 (gene 958) [5] 4.57 µM | [7] 4.63 µM | [8] 4.58 µM | [10] 3.87 µM | [11] 4.67 µM | [14] 4.54 µM | CD38, CD38 (gene 952) 4.57 µM | CD40, CD40 (gene 958) [15] 4.59 µM
inactive: [17] | [2] | [6] | [9] | [12] | [13] | CD69, CD69 (gene 969) | [16]
